{"source": "PubChem BioAssay AID1468", "about": "(National Center for Advancing Translational Sciences (NCATS), 2008)", "note": "The whole screen tested about 280,000 compounds, of which about 1,100 (0.39%) were called active. Entries that show only a call come without a potency. About 7% were inconclusive and are not listed. Calls come from the whole dose curve; as a rule, active = well fitted inhibition curve with a large enough effect; inconclusive = small, poorly fitted or top-dose-only effect, or effect the other way; inactive = flat fitted curve, though single readings scatter. Only a selection was taken, and actives are over-represented in it overall. Potency is the fitted concentration of half-maximal effect.", "data": [{"target": "Microtubule-associated protein tau (Homo sapiens) (UniProt P10636)", "sequence (P10636 561-689 P618L limits assumed)": "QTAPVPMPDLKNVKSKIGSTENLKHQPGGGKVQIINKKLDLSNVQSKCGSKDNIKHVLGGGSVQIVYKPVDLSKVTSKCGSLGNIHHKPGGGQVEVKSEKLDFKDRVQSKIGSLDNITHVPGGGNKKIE", "assay": "qHTS for Inhibitors of Tau Fibril Formation, Fluorescence Polarization; note: nearly all actives have a fitted effect of over 55% in size", "conditions": "K18 P301L tau heparin fibrillization, Alexa594 FP, 6 h; series mostly up to 57.7 µM", "outline": "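Human K18 P301L fragment (15 uM unlabeled plus 0.24 uM Alexa 594-labeled) in 100 mM sodium acetate pH 7 with compound, aggregation induced by 20 uM heparin for 6 hr at 37 C. ThT (30 uM) added for 1 hr, then Alexa 594 FP read.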", "values": [{"smiles": "COc1ccc(-c2cc(C(F)(F)F)n3nc(-c4ccccc4)cc3n2)cc1OC", "Potency": "inactive"}, {"smiles": "CCOc1ccc(CNC(=O)c2cc(-c3ccc(Cl)s3)nc3ccccc23)cc1", "Potency": "inactive"}, {"smiles": "COC(=O)c1sccc1S(=O)(=O)N(CC(=O)Nc1ccc(C)c(F)c1)c1ccc(C)c(C)c1", "Potency": "inactive"}, {"smiles": "Cc1ccc(-c2nn(-c3ccccc3)cc2C(=O)Nc2cccc(S(=O)(=O)N3CCOCC3)c2)cc1", "Potency": "14.1 µM (active)"}, {"smiles": "CSc1ccc(S(=O)(=O)NC2CCCCC2)cc1", "Potency": "inactive"}, {"smiles": "CCc1ccc(CN(Cc2ccco2)C(=O)COc2ccc(Cl)c(C)c2)cc1", "Potency": "inactive"}, {"smiles": "O=C(NCC(c1cccnc1)N1CCc2ccccc21)c1cccc(C(F)(F)F)c1", "note": "(stereo unspecified)", "Potency": "inactive"}, {"smiles": "COc1ccc2c(c1)c(N1CCCC1=O)c(C(=O)Nc1ccccc1C(F)(F)F)n2C", "Potency": "inactive"}, {"smiles": "CC(C)C[C@H](NC(=O)Nc1cccc(C(F)(F)F)c1)C(=O)O", "Potency": "inactive"}, {"smiles": "c1ccc2c(Nc3ccncc3)nc(-c3ccc4c(c3)OCO4)nc2c1", "Potency": "10 µM (active)"}, {"smiles": "CC(C)Cn1c(=O)c2ccccc2n2c(-c3cccc(Cl)c3)nnc12", "Potency": "inactive"}, {"smiles": "Cc1cccc(NC(=O)Cn2nc(-c3ccc(Cl)cc3)c3ccccc3c2=O)c1", "Potency": "inactive"}, {"smiles": "O=C(Nc1ccccc1)Nc1nnc(COc2ccccc2F)s1", "Potency": "14.1 µM (active)"}, {"smiles": "COc1cccc(Nc2nc(N)c([N+](=O)[O-])c(NCc3ccco3)n2)c1", "Potency": "3.16 µM (active)"}, {"smiles": "Cc1ccc(NC(=O)Nc2cccc(C(F)(F)F)c2)nc1", "Potency": "inactive"}, {"smiles": "Cc1cc(C)cc(NS(=O)(=O)c2ccc3[nH]cc(C(=O)N4CCCCC4)c(=O)c3c2)c1", "Potency": "inactive"}, {"smiles": "CCc1nnc(NC(=O)CCCSc2nc3ccccc3[nH]2)s1", "Potency": "inactive"}, {"smiles": "O=C(Cn1c(-c2cccs2)cc2ccccc21)NCCc1ccc(Cl)cc1", "Potency": "inactive"}, {"smiles": "O=C(Nc1ccc(-c2nc3cc(NC(=O)c4ccccc4Cl)ccc3o2)cc1)c1ccccc1Cl", "Potency": "inactive"}, {"smiles": "COc1ccccc1/C=C/c1nc(C#N)c(NC(C)c2ccccc2)o1", "note": "(stereo unspecified)", "Potency": "inactive"}, {"smiles": "Cc1ccc2nc(N3CCN(c4cccc(Cl)c4)CC3)c3nnnn3c2c1", "Potency": "inactive"}, {"smiles": "CC(C)c1ccc2oc(-c3cc(NC(=O)c4cccs4)ccc3Cl)nc2c1", "Potency": "12.6 µM (active)"}, {"smiles": "Cc1c(C(=O)NCc2ccccc2Br)oc2ccc3c(c12)C(=O)CC(C)(C)O3", "Potency": "inactive"}, {"smiles": "O=c1[nH]c(=O)c2nc3ccccc3nc2[nH]1", "Potency": "inactive"}, {"smiles": "COc1ccc(NS(=O)(=O)c2ccc(Oc3c(C#N)cccc3C#N)cc2)cc1", "Potency": "inactive"}, {"smiles": "CCOc1ccc(Nc2ncnc3scc(-c4ccc(OC)cc4)c23)cc1", "Potency": "inactive"}, {"smiles": "COc1ccc(-n2c(=O)c3c(c4cc(OC)ccc4n3C)n(Cc3cccc(C)c3)c2=O)cc1", "Potency": "inactive"}, {"smiles": "COc1ccccc1-c1nnc(SCC(N)=O)o1", "Potency": "inactive"}, {"smiles": "Cc1ccc2sc(N(Cc3cccnc3)C(=O)C3COc4ccccc4O3)nc2c1C", "note": "(stereo unspecified)", "Potency": "inactive"}, {"smiles": "COc1ccc(N2CCN(C(=O)C3CCCN(C(=O)c4cc5sccc5n4C)C3)CC2)cc1", "note": "(stereo unspecified)", "Potency": "inactive"}, {"smiles": "Cc1cccc(NC(=O)c2cccc(C(F)(F)F)c2)c1", "Potency": "inactive"}, {"smiles": "Cc1cc(NC(=O)Nc2ccc(Cl)cc2)n(-c2ccccc2)n1", "Potency": "inactive"}, {"smiles": "O=[N+]([O-])c1ccc(N=Cc2c(O)ccc3ccccc23)cc1", "Potency": "inactive"}, {"smiles": "O=C1C(Cl)=C(N2CCOCC2)C(=O)N1c1ccccc1", "Potency": "28.2 µM (active)"}, {"smiles": "Cc1ccc(N(C)C(=O)C2CCN(S(=O)(=O)c3ccc4c(c3)CCCN4C(=O)C3CCC3)CC2)cc1", "Potency": "inactive"}, {"smiles": "Brc1ccc(CSc2ccc(-c3ccco3)nn2)cc1", "Potency": "inactive"}, {"smiles": "O=C1OC(NC(=O)c2ccccc2)C(N2CCOCC2)=C1Cl", "note": "(stereo unspecified)", "Potency": "inactive"}, {"smiles": "COc1ccc2c(Sc3ccc(C)cc3)c(C(=O)NC(C)c3ccccc3)[nH]c2c1", "note": "(stereo unspecified)", "Potency": "inactive"}, {"smiles": "O=C(CSc1nc(-c2cccc(F)c2)[nH]c1-c1ccccc1)Nc1ccc2c(c1)OCO2", "Potency": "inactive"}, {"smiles": "COc1ccc(OC)c(NC(=O)Cn2c(=O)n(Cc3ccccc3)c(=O)c3ccccc32)c1", "Potency": "inactive"}, {"smiles": "Cc1ccc(NC(=O)Nc2sc3nc4n(c(=O)c3c2C)CCC(C)CC4)c(Cl)c1", "note": "(stereo unspecified)", "Potency": "inactive"}, {"smiles": "CCN(CC)CC(=O)c1c[nH]c2ccc(OC)cc12", "Potency": "inactive"}, {"smiles": "Cc1cc(C)c2oc(C(=O)Nc3ccc(S(=O)(=O)N(C)c4ccccc4)cc3)cc(=O)c2c1", "Potency": "inactive"}, {"smiles": "COc1cccc(Nc2nc3ccccc3c3nncn23)c1", "Potency": "inactive"}, {"smiles": "COc1ccc2[nH]cc(/C=C(/C#N)S(=O)(=O)c3ccccc3)c2c1", "Potency": "28.2 µM (active)"}, {"smiles": "CCOC(=O)c1cnc2[nH]c3ccccc3n2c1=O", "Potency": "inactive"}, {"smiles": "CC1CCC(NS(=O)(=O)c2ccc3c(c2)n(C)c(=O)c(=O)n3C)CC1", "note": "(stereo unspecified)", "Potency": "inactive"}, {"smiles": "COc1ccc(-c2cn3c(C)c(C(=O)Nc4cc(C)cc(C)c4)sc3n2)cc1", "Potency": "inactive"}, {"smiles": "CCOC(=O)c1ccc(NC(=O)CSc2nc3c([nH]c4ccccc43)c(=O)n2C)cc1", "Potency": "inactive"}, {"smiles": "CCC(C)(C)NC(=O)C1c2ccccc2Oc2ccccc21", "Potency": "inactive"}, {"smiles": "CCN1C(=O)c2ccccc2S(=O)c2ccc(C(=O)NCc3ccc(F)cc3)cc21", "note": "(stereo unspecified)", "Potency": "inactive"}, {"smiles": "Cc1ccc2cccc(NC(=O)c3ccc(OC(C)C)cc3)c2n1", "Potency": "inactive"}, {"smiles": "Cc1cc(C)c2sc(NC(=O)c3ccc(S(=O)(=O)N4CCCC4)cc3)nc2c1", "Potency": "inactive"}, {"smiles": "CC(=O)c1cccc(Nc2ccc3cc(S(=O)(=O)N4CCC(C)CC4)ccc3n2)c1", "Potency": "12.6 µM (active)"}, {"smiles": "Cc1ccc(-c2nnc(SCC(=O)NCc3ccccc3)nc2-c2ccc(C)cc2)cc1", "Potency": "inactive"}, {"smiles": "Cc1cccc2nc(-c3ccc(Cl)s3)c(Nc3ccc4c(c3)OCCO4)n12", "Potency": "inactive"}, {"smiles": "COc1ccc(-c2noc(-c3ccc(N4CCN(c5ccccc5)CC4)c([N+](=O)[O-])c3)n2)cc1OC", "Potency": "inactive"}, {"smiles": "Cc1ccc(NC(=O)C2CCN(S(=O)(=O)c3cc(-c4noc(C)n4)ccc3C)CC2)c(C)c1", "Potency": "inactive"}, {"smiles": "FC(F)(F)c1cc(Nc2nc3ccccc3c3nncn23)ccc1Cl", "Potency": "10 µM (active)"}, {"smiles": "COc1ccccc1CNC(=O)CCn1c(=O)c2ccccc2n(CC(=O)Nc2ccc(Br)cc2F)c1=O", "Potency": "inactive"}, {"smiles": "COc1ccc(N2C(=O)CSC23C(=O)N(Cc2cccc(F)c2)c2ccccc23)cc1Cl", "note": "(stereo unspecified)", "Potency": "inactive"}]}]}
